Test results: PubChem BioAssay (Tox21)
Results filed as inconclusive are left out. Activity calls are given as the source filed them. Unless noted, calls come from the whole dose curve.

Assays:
[1] = Nuclear factor erythroid 2-related factor 2/antioxidant responsive element (Nrf2/ARE) small molecule agonists: qHTS cell viability counter screen in human keratinocytes (AID 1919968; active = well fitted curve in the direction sought with a large enough effect in the repeat runs; an effect the other way counts as inactive or inconclusive; note: nearly all actives have a fitted effect of over 55% in size)
In short: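 CellTiter-Fluor fluorescence, read 1 h after reagent, gave viability in the same wells as the ARE-luciferase assay. KeratinoSens cells (1,500/well) had 23 h compound exposure at 37 C/5% CO2 following 5 h plating.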

[2] = Nuclear factor erythroid 2-related factor 2/antioxidant responsive element (Nrf2/ARE) small molecule agonists: luciferase reporter gene qHTS assay in human keratinocytes (AID 1919969); note: nearly all actives have a fitted effect of over 35% in size
[3] = biological target: Gonadotropin-releasing hormone receptor (Homo sapiens) (UniProt P30968); test: Human gonadotropin-releasing hormone receptor (GnRHR) small molecule agonists, calcium flux assay in GnRHR-HEK293 cells (AID 1920063); note: nearly all actives have a fitted effect of over 35% in size
Sequence of Gonadotropin-releasing hormone receptor (Homo sapiens) (P30968 whole entry, looked up): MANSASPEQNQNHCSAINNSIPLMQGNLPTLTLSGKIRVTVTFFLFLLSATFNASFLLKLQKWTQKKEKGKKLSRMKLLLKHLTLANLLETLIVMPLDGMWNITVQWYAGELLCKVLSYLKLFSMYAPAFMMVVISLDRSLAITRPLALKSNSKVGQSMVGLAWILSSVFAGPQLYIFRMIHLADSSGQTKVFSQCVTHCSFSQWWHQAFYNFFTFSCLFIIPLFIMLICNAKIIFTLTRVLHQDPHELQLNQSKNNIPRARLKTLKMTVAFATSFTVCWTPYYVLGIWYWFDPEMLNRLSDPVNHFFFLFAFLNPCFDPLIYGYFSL
In short: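 Agonist mode: compounds at 15 concentrations, in triplicate, went onto calcium dye-loaded GnRHR-HEK293 cells. Intracellular calcium was then followed as 480/540 nm fluorescence at 1 s intervals over 3 min.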

[4] = biological target: KiSS-1 receptor (Homo sapiens) (UniProt Q969F8); test: Human kisspeptin (KISS1R) small molecule agonists, calcium flux assay in KISS1R-HEK293 cells (AID 1920064; active = well fitted curve in the direction sought with a large enough effect in the repeat runs; an effect the other way counts as inactive or inconclusive)
Sequence of KiSS-1 receptor (Homo sapiens) (Q969F8 whole entry, looked up): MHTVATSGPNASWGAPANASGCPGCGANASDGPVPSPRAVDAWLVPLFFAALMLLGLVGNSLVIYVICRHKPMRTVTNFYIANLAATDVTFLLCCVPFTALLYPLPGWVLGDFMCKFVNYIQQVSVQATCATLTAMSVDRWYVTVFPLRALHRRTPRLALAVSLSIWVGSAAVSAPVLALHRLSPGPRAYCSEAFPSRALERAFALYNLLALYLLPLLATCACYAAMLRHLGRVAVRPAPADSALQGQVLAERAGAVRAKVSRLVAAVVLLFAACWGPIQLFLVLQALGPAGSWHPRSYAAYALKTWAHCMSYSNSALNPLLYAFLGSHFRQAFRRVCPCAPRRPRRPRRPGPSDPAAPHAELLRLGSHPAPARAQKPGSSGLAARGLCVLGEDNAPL
In short: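 Agonist mode: intracellular calcium rise tracked at 1 s intervals over 3 min (480/540 nm) immediately after compound addition to dye-loaded KISS1R-HEK293 stable cells. Each compound tested at 15 concentrations in triplicate.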

[5] = G protein-coupled receptor (GPCR) small molecule agonists, calcium flux assay: HEK293 wild type cell line counter screen (AID 1920065)
In short: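 Calcium flux counter screen: compound added in agonist mode at 15 concentrations in triplicate to dye-loaded parental HEK293 cells. Fluorescence (480/540) read kinetically for 3 min; ATP served as positive control.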

[6] = p53 small molecule agonists, cell-based qHTS assay with human liver microsomes (AID 1963577);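 note: p53 response element beta-lactamase reporter cells with liver microsomes plus NADPH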
In short: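 Metabolically competent format: test substances, human liver microsomes and NADPH (both 0.5 mg/mL final) incubated with p53RE-bla cells 16 h at 37 C. Beta-lactamase reporter signal then quantified by fluorescence.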

[7] = p53 small molecule agonists, cell-based qHTS assay with rat liver microsomes (AID 1963578)
In short: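 Each plate received p53RE-bla cells, then compound, then rat liver microsomes and NADPH (both 0.5 mg/mL final). Plates were held 16 h at 37 C, and beta-lactamase activity was detected with LiveBLAzer over 2 h.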

[8] = p53 small molecule agonists, cell-based qHTS assay with human liver microsomes: qHTS cell viability counter screen (AID 1963579); note: nearly all actives have a fitted effect of over 45% in size
In short: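 Tox21 library compounds, delivered from DMSO stocks, were tested on p53RE-bla cells together with 0.5 mg/mL human liver microsomes and 0.5 mg/mL NADPH (final) over 16 h at 37 C; CellTiter-Glo luminescence served as the cytotoxicity measure.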

[9] = p53 small molecule agonists, cell-based qHTS assay with rat liver microsomes: qHTS cell viability counter screen (AID 1963580); note: nearly all actives have a fitted effect of over 45% in size
In short: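 Counter screen for cytotoxicity under metabolic activation: rat liver microsomes and NADPH, 0.5 mg/mL final each, added with compounds to p53RE-bla HCT-116 cells; 16 h at 37 C, then ATP luminescence read.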

[10] = p53 small molecule agonists, cell-based qHTS assay: qHTS cell viability counter screen (AID 1963581); note: nearly all actives have a fitted effect of over 45% in size
In short: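 Counter screen read by CellTiter-Glo luminescence (ATP content, 30 min at room temperature), run in the same wells as the beta-lactamase reporter read. HCT-116 p53RE-bla cells saw compounds for 16 h at 37 C.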

[11] = p53 small molecule agonists, cell-based qHTS assay (AID 1963582; active = well fitted activation curve with a large enough effect in the signal ratio in the repeat runs, not every such curve was filed as active; the % refers to the signal ratio)
In short: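 Read-out is beta-lactamase FRET fluorescence after 2 h at room temperature with LiveBLAzer B/G substrate. p53 response element-bla cells were treated 16 h at 37 C with compounds in DMSO, added 5 h after seeding.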

[12] = biological target: Muscarinic acetylcholine receptor M1 (Homo sapiens) (UniProt P11229); test: Cholinergic receptor muscarinic 1 (CHRM1) small molecule antagonists, cell-based qHTS assay (AID 1963588); note: nearly all actives have a fitted effect of over 40% in size
Sequence of Muscarinic acetylcholine receptor M1 (Homo sapiens) (P11229 whole entry, looked up): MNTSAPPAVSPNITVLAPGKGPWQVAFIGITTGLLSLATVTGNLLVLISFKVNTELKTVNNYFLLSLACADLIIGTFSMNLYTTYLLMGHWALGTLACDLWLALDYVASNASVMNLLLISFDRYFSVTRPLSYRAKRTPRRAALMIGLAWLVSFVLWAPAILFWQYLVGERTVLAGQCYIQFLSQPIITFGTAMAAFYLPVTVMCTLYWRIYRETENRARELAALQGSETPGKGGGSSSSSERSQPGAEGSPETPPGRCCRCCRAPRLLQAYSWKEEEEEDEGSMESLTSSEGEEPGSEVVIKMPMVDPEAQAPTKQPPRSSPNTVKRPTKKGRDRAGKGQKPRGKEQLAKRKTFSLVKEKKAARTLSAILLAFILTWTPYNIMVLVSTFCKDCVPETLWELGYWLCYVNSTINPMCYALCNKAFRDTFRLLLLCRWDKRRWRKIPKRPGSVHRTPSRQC
In short: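 Compounds were tested at 15 concentrations in three independent runs. Dye-loaded CHRM1-CHO cells were exposed 5 min at room temperature before stimulation by acetylcholine added at 50nM. Intracellular calcium was read kinetically on FDSS for 3 min.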

[13] = biological target: Muscarinic acetylcholine receptor M1 (Homo sapiens) (UniProt P11229); test: Cholinergic receptor muscarinic 1 (CHRM1) small molecule agonists, cell-based qHTS assay (AID 1963589); note: nearly all actives have a fitted effect of over 35% in size
In short: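 Agonist-mode calcium-flux screen: compounds at 15 concentrations, three independent runs, were pin-transferred onto dye-loaded human CHRM1-CHO cells. Fluorescence was then recorded kinetically every second over minutes.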

[14] = cAMP Responsive Elements (CRE) small molecule agonists, cell-based qHTS assay (AID 1963590)
In short: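 Agonist mode: compound added to CRE-bla HEK 293T cells (2,000/well, 18 h after plating) for 3 h at 37 C/5% CO2. Reporter activity detected via FRET beta-lactamase substrate, 2 h room-temperature loading.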

[15] = biological target: Beta-2 adrenergic receptor (Homo sapiens) (UniProt P07550); test: Adrenergic beta2 receptor (ADRB2) small molecule antagonists, cell-based qHTS assay (AID 1963592); note: series mostly up to about 92 µM; nearly all actives have a fitted effect of over 50% in size
Sequence of Beta-2 adrenergic receptor (Homo sapiens) (P07550 whole entry, looked up): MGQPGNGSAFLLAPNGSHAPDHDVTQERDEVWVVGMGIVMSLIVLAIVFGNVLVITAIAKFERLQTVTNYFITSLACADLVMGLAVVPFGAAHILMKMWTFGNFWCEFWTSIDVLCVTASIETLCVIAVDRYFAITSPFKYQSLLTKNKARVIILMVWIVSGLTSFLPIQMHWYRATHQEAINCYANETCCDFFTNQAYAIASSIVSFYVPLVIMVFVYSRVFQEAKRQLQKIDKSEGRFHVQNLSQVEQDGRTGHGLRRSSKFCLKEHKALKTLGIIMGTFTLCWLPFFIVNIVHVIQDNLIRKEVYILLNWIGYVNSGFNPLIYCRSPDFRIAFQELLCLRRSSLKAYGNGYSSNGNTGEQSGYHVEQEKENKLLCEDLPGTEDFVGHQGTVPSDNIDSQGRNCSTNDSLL
In short: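 Assay format: CHO-ADRB2 cells, 18-20hr seeding at 37C/5% CO2, then compound plus 1nM isoproterenol agonist mix for 0.5hr RT. Homogeneous time-resolved fluorescence cAMP detection after 1hr, expressed as 665/615 nm ratio.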

[16] = biological target: D(2) dopamine receptor (Homo sapiens) (UniProt P14416); test: Dopamine D2 receptor (DRD2) small molecule agonists, cell-based qHTS assay (AID 1963594); note: nearly all actives have a fitted effect of over 35% in size
Sequence of D(2) dopamine receptor (Homo sapiens) (P14416 whole entry, looked up): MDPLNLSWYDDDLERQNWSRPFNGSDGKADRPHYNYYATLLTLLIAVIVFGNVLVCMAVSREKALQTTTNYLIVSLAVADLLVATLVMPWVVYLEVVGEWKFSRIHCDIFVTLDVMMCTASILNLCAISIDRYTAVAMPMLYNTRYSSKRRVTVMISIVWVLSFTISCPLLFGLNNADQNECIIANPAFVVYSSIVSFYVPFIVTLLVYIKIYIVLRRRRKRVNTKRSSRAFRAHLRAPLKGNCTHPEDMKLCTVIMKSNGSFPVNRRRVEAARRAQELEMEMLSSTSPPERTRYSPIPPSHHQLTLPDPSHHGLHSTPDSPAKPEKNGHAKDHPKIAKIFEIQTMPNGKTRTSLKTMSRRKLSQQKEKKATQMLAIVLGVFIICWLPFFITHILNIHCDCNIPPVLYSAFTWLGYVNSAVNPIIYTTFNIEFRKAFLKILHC
In short: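 HEK293 cells stably expressing DRD2 were cultured 24 h at 37 C, then given Ro20-1724 (0.1 mM final) and compounds for 10 min at room temperature. NKH477 (200nM) was then added for 30 min. cAMP was read by HTRF.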

[17] = biological target: D(2) dopamine receptor (Homo sapiens) (UniProt P14416); test: Dopamine D2 receptor (DRD2) small molecule antagonists, cell-based qHTS assay (AID 1963595; active = well fitted inhibition curve with a large enough effect in the signal ratio in the repeat runs, with a control signal flat; the % refers to the signal ratio)
In short: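 HEK293 cells stably expressing DRD2 were preincubated with 0.1 mM Ro20-1724, then with compound for 10 min at room temperature. Cells were stimulated with 200 nM NKH477 plus 12 nM quinpirole for 30 min, and cAMP was read by HTRF.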

[18] = biological target: 5-hydroxytryptamine receptor 2A (Homo sapiens) (UniProt P28223); test: 5-hydroxytryptamine receptor 2A (HTR2A) small molecule agonists, cell-based qHTS assay (AID 1963587); note: nearly all actives have a fitted effect of over 30% in size
Sequence of 5-hydroxytryptamine receptor 2A (Homo sapiens) (P28223 whole entry, looked up): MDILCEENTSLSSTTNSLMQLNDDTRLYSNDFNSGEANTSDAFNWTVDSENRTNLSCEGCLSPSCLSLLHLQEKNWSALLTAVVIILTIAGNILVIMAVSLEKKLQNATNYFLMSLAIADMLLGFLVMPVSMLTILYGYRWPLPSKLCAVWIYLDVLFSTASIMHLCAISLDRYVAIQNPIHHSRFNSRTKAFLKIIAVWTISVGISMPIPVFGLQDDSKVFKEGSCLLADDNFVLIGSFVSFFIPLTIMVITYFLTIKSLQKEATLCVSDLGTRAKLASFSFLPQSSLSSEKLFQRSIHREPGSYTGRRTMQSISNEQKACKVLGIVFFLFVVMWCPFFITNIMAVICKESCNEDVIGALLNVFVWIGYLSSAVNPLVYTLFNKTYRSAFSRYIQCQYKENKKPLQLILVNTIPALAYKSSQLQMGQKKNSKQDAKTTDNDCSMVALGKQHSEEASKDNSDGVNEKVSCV
In short: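 HTR2A-CHO cells, plated 18 h at 37 C/5% CO2, dye-loaded 1 h at 37 C; compounds in DMSO added by pin tool (agonist mode). Intracellular calcium flux read as kinetic fluorescence on FDSS over 2 min at 1 s intervals.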

[19] = cAMP Responsive Elements (CRE) small molecule antagonists, cell-based qHTS assay (AID 1963591; active = well fitted inhibition curve with a large enough effect in the signal ratio in the repeat runs, not every such curve was filed as active; the % refers to the signal ratio)
In short: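 Antagonist mode: compounds are added alongside the adenylyl cyclase activator NKH477 (0.25 uM final) to CRE-bla HEK293T cells for 3 h. LiveBLAzer FRET substrate, 2 h at room temperature, reports bla expression.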

[20] = biological target: Beta-2 adrenergic receptor (Homo sapiens) (UniProt P07550); test: Adrenergic beta2 receptor (ADRB2) small molecule agonists, cell-based qHTS assay (AID 1963593);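 note: CHO cells stably overexpressing human ADRB2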
In short: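 CHO cells stably over-expressing ADRB2 were plated overnight at 37C, then dosed with compounds plus a stimulation mix containing 100uM IBMX and 25uM Ro-20-1724 for 0.5hr at room temperature. cAMP was measured by HTRF competition, 1hr.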

Measured: Potency

CCCCCCCCc1ccc(S(=O)(=O)O)cc1
not listed: [18] | [19] | [20]
inactive: all other assays above

OCCC(F)(F)C(F)(F)C(F)(F)C(F)(F)C(F)(F)C(F)(F)C(F)(F)C(F)(F)F
not listed: [16] | [17] | [20]
inactive: all other assays above

CCC1(C)C(=O)N(Cl)C(=O)N1Cl (stereo unspecified)
not listed: [15] | [16] | [18] | [20]
inactive: all other assays above

NC(CS)C(=O)O (stereo unspecified)
not listed: [14] | [15] | [16] | [18] | [20]
inactive: all other assays above

CC(C)CCCCCCOC(=O)CCCCC(=O)OCCCCCCC(C)C
not listed: [16]
inactive: all other assays above

CC(=O)OC1CCCCC1
not listed: [20]
inactive: all other assays above

CC(=O)c1cccnc1
not listed: [20]
inactive: all other assays above

CC(=O)N(CC(=O)N(C)C)c1ccccc1
not listed: [16]
inactive: all other assays above
